# Data published in article PMC7862700, “An all-to-all approach to the identification of sequence-specific readers for epigenetic DNA modifications on cytosine”.
# Experiments:
# Experiment in all cases: DAPPL (digital affinity profiling via proximity ligation, sequencing); 10 mM Tris-HCl pH 7.5, 50 mM NaCl, 1 mM DTT, 4% glycerol, room temperature, 30 min; GST-TFs on glutathione beads, 16-mer random dsDNA library, 0.1% formaldehyde crosslink after washing; high values mean tight binding
# FLI1 = molecular target: T1, FLI1 (Homo sapiens, UniProt Q01543 1-452); conditions: protein: recombinant; tags: N-terminal GST; dsDNA, one strand shown
# T1 sequence: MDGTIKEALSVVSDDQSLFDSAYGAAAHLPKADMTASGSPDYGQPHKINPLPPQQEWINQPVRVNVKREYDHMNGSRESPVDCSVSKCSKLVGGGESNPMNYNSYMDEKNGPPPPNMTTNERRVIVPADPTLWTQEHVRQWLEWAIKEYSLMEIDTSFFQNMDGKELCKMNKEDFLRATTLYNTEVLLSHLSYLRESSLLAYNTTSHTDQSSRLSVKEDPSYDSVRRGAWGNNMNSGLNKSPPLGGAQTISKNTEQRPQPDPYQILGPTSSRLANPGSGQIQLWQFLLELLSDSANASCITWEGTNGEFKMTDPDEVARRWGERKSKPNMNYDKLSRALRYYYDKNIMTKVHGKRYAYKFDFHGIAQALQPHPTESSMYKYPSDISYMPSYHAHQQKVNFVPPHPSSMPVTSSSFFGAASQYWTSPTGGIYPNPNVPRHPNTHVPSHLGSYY
# Method in brief: (§1)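 A tag-only sample was pooled with DNA-barcoded human transcription factors that had been expressed in yeast as GST fusions and captured on glutathione beads. The pools were incubated for 30 min at room temperature with 200 nmole of a random double-stranded 16-mer DNA library in Tris/NaCl/DTT/glycerol buffer, then washed, crosslinked with 0.1% formaldehyde, proximity-ligated (BsaI/T4 ligase, 1 h, 37 °C), PCR-amplified and sequenced on an Illumina NextSeq500. Binding signal is each hexamer's read frequency for a factor divided by its frequency for the tag-only sample.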
# ELK1 = molecular target: T2, ELK1 (Homo sapiens, UniProt P19419 1-428); conditions: protein: recombinant; tags: N-terminal GST; dsDNA, one strand shown
# T2 sequence: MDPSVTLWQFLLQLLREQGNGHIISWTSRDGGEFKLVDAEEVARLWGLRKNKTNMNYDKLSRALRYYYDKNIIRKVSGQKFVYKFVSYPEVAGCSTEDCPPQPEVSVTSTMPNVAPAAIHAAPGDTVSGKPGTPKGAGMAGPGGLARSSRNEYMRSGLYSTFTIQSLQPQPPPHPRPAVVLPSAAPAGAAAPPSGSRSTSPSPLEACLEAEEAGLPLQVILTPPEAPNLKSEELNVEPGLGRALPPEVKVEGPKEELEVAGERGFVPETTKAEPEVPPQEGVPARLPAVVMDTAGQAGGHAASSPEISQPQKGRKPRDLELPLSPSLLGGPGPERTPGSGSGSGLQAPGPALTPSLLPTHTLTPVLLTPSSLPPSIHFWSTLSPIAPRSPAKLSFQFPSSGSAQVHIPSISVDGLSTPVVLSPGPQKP
# Method in brief: as §1
# GABPA = molecular target: T3, GABPA (Homo sapiens, UniProt Q06546 1-454); conditions: protein: recombinant; tags: N-terminal GST; dsDNA, one strand shown
# T3 sequence: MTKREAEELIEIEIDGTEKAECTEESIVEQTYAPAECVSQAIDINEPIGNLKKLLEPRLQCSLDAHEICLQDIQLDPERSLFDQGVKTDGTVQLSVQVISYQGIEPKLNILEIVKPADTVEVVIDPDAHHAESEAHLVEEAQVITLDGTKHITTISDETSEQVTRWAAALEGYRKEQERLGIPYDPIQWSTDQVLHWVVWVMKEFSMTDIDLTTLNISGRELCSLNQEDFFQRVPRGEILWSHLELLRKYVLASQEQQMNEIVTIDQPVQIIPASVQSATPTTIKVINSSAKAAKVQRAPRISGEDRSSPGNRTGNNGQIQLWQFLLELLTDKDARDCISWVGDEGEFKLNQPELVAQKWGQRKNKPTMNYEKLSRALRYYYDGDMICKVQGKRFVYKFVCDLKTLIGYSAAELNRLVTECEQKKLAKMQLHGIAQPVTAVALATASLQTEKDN
# Method in brief: as §1
# ERG = molecular target: T4, ERG (Homo sapiens, UniProt P11308 1-479); conditions: protein: recombinant; tags: N-terminal GST; dsDNA, one strand shown
# T4 sequence: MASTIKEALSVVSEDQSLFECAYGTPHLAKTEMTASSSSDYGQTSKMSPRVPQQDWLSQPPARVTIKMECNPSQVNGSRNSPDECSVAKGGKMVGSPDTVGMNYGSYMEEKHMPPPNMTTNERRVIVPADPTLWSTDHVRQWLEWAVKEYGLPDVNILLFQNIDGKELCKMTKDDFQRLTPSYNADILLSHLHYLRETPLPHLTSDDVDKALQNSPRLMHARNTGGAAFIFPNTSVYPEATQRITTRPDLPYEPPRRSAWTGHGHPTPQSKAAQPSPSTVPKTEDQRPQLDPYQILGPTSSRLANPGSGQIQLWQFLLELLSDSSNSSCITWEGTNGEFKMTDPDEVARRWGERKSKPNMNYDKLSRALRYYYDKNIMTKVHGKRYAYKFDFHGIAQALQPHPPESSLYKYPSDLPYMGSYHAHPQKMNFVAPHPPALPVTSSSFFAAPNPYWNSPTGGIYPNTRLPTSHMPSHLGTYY
# Method in brief: as §1
# ELF1 = ELF1 (Homo sapiens, UniProt P32519 1-619); conditions: protein: recombinant; tags: N-terminal GST; dsDNA, one strand shown
# ELF1, sequence (P32519 whole entry): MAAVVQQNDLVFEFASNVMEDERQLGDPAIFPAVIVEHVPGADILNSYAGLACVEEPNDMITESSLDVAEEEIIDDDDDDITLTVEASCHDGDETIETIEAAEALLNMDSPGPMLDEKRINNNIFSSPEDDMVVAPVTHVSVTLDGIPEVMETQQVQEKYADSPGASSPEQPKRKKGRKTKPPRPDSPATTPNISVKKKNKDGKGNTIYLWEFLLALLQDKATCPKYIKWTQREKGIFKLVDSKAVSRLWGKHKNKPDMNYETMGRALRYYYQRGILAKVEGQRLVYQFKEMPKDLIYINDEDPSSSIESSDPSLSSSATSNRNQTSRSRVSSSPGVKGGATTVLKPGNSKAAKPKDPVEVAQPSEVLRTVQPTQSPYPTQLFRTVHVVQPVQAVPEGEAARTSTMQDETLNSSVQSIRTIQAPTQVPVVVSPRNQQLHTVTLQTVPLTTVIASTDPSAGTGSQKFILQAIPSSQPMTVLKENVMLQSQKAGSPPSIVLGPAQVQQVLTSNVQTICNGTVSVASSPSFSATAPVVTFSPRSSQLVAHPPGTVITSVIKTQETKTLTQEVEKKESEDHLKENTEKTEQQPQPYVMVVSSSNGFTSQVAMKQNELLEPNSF
# Method in brief: as §1
# EHF = molecular target: T5, EHF (Homo sapiens, UniProt Q9NZC4 1-300); conditions: protein: recombinant; tags: N-terminal GST; dsDNA, one strand shown
# T5 sequence: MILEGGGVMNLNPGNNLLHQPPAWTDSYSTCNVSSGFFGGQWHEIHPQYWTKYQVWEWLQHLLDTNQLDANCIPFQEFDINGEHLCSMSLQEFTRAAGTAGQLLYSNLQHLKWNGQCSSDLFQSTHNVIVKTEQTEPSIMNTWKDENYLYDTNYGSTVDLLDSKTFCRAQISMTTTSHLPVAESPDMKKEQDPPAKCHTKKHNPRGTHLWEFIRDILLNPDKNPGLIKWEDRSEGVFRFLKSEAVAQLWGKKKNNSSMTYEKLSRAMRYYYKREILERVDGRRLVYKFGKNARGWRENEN
# Method in brief: as §1
# SPI1 = SPI1 (Homo sapiens, UniProt P17947 1-270); conditions: protein: recombinant; tags: N-terminal GST; dsDNA, one strand shown
# Method in brief: as §1
# SPIB = SPIB (Homo sapiens, UniProt Q01892 1-262); conditions: protein: recombinant; tags: N-terminal GST; dsDNA, one strand shown
# SPIB, sequence (Q01892 whole entry): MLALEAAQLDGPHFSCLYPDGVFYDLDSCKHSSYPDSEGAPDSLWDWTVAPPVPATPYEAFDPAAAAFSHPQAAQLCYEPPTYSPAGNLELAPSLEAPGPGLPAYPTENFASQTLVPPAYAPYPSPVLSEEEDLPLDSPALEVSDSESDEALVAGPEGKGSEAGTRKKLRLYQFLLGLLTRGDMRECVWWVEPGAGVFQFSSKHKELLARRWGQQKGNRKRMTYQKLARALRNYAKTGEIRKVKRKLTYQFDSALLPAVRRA
# Method in brief: as §1
# ELK3 = molecular target: T6, ELK3 (Homo sapiens, UniProt P41970 1-407); conditions: protein: recombinant; tags: N-terminal GST; dsDNA, one strand shown
# T6 sequence: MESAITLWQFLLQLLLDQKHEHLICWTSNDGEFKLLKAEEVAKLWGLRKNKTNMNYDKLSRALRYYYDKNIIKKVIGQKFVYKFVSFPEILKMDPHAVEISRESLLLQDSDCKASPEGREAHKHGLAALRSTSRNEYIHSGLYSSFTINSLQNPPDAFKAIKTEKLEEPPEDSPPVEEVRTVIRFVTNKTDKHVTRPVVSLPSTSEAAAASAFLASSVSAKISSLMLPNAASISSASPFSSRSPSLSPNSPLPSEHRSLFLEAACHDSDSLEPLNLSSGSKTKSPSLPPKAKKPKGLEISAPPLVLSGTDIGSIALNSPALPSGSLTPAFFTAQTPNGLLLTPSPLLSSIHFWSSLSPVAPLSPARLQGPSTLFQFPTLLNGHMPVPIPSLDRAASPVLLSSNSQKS
# Method in brief: as §1
# FEV = molecular target: T7, FEV (Homo sapiens, UniProt Q99581 1-238); conditions: protein: recombinant; tags: N-terminal GST; dsDNA, one strand shown
# T7 sequence: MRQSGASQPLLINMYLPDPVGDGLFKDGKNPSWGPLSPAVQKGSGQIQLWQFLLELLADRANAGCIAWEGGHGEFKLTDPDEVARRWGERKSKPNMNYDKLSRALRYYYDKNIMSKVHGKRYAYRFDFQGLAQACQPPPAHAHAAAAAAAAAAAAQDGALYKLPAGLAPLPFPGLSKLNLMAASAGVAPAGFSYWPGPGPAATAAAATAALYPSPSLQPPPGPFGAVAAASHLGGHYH
# Method in brief: as §1
# ETV5 = ETV5 (Homo sapiens, UniProt P41161 1-510); conditions: protein: recombinant; tags: N-terminal GST; dsDNA, one strand shown
# ETV5, sequence (P41161 whole entry): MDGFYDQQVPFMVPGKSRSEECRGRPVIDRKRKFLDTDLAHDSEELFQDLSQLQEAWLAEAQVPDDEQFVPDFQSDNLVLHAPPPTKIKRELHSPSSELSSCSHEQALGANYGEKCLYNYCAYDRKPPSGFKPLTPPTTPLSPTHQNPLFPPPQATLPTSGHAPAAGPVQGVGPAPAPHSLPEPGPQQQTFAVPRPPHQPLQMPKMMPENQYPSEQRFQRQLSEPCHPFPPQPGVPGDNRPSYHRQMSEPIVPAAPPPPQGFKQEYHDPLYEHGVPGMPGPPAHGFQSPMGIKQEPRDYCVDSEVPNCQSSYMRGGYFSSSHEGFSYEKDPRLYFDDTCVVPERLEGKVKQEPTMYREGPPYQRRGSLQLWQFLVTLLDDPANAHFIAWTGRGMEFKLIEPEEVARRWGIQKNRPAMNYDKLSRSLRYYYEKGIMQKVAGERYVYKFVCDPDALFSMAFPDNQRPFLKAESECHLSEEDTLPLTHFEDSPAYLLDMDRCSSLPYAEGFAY
# Method in brief: as §1
# HSF1 = HSF1 (Homo sapiens, UniProt Q00613 1-529); conditions: protein: recombinant; tags: N-terminal GST; chain copies: 3; dsDNA, one strand shown
# HSF1, sequence (Q00613 whole entry): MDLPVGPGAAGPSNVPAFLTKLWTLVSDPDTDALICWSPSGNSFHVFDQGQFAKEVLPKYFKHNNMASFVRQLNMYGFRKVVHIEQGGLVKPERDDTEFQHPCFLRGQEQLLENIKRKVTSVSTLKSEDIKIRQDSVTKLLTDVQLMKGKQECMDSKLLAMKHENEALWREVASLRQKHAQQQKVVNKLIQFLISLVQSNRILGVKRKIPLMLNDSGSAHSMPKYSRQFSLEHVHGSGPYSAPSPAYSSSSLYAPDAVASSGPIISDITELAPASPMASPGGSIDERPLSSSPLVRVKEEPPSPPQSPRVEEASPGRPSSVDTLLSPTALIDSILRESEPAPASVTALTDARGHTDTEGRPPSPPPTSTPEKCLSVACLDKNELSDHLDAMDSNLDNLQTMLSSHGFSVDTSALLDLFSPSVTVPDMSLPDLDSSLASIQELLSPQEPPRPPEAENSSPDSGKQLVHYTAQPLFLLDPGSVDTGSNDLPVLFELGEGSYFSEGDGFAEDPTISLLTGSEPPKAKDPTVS
# Method in brief: as §1
# SPIC = molecular target: T8, SPIC (Homo sapiens, UniProt Q8N5J4 1-248); conditions: protein: recombinant; tags: N-terminal GST; dsDNA, one strand shown
# T8 sequence: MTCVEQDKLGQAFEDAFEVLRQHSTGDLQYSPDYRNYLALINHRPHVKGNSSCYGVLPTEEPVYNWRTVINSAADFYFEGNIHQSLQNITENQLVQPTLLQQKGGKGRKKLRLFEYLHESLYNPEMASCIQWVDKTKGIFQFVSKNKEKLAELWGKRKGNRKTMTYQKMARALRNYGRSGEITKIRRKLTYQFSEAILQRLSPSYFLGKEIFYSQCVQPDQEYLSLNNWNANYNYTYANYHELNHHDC
# Method in brief: as §1
# ELF4 = ELF4 (Homo sapiens, UniProt Q99607 1-663); conditions: protein: recombinant; tags: N-terminal GST; dsDNA, one strand shown
# ELF4, sequence (Q99607 whole entry): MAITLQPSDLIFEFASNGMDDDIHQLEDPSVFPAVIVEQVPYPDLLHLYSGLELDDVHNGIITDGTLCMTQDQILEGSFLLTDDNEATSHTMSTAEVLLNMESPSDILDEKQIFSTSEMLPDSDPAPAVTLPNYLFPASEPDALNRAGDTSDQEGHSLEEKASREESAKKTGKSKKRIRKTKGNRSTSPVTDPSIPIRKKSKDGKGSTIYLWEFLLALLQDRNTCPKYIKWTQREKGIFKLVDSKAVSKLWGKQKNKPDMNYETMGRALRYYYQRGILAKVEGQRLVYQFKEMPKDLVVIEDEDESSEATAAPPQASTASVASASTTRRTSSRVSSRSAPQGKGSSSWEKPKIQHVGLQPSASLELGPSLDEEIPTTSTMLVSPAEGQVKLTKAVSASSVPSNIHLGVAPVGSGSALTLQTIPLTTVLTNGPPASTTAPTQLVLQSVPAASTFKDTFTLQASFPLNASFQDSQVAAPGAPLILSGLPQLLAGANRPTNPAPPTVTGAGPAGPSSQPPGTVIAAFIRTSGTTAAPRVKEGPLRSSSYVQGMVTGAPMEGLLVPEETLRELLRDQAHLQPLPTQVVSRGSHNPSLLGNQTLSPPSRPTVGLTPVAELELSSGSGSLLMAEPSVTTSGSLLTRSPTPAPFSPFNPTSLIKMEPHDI
# Method in brief: as §1
# ELK4 = molecular target: T9, ELK4 (Homo sapiens, UniProt P28324-2 1-405); conditions: protein: recombinant; tags: N-terminal GST; dsDNA, one strand shown
# T9 sequence: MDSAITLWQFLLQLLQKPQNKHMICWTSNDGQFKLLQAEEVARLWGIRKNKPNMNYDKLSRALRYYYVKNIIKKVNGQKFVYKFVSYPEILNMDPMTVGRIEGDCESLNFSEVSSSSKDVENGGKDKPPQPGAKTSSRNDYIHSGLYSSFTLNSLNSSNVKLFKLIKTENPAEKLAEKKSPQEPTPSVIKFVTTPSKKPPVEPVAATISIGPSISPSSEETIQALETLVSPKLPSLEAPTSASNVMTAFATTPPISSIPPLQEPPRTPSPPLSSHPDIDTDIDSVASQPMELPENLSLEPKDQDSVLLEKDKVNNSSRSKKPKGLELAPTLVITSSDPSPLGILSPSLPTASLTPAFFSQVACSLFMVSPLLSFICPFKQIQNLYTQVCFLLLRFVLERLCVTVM
# Method in brief: as §1
# ETV2 = molecular target: T10, ETV2 (Homo sapiens, UniProt O00321 1-342); conditions: protein: recombinant; tags: N-terminal GST; dsDNA, one strand shown
# T10 sequence: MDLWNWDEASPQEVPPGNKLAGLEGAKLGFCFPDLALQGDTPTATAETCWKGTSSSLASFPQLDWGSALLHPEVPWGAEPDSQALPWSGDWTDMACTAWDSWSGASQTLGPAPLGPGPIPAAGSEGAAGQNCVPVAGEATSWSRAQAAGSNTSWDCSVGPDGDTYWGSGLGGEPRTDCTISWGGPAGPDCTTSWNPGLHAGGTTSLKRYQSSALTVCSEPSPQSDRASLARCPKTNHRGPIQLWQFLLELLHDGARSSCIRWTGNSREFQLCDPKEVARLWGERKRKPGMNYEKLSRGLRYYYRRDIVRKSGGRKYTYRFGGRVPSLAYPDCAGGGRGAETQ
# Method in brief: as §1
# ELF3 = molecular target: T11, ELF3 (Homo sapiens, UniProt P78545 1-371); conditions: protein: recombinant; tags: N-terminal GST; dsDNA, one strand shown
# T11 sequence: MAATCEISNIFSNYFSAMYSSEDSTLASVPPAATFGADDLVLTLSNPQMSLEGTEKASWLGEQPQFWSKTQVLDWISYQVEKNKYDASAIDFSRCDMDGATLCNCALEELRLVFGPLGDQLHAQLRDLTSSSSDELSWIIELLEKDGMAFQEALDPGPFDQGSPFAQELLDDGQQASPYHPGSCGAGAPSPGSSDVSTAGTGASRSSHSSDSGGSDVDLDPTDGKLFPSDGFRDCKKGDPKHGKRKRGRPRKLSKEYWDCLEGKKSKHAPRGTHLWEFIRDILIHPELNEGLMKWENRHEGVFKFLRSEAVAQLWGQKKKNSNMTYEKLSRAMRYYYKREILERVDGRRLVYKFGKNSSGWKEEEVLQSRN
# Method in brief: as §1
# CRX = CRX (Homo sapiens, UniProt O43186 1-299); conditions: protein: recombinant; tags: N-terminal GST; dsDNA, one strand shown
# CRX, sequence (O43186 whole entry): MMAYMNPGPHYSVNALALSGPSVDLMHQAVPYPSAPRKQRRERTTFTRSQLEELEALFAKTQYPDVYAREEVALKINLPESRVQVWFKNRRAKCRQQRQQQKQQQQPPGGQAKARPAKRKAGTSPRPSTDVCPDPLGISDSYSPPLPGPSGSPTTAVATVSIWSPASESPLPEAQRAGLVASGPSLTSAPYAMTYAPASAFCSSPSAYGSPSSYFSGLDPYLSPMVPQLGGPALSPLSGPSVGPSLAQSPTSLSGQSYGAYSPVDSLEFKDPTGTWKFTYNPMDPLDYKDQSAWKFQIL
# Method in brief: as §1
# ETV1 = ETV1 (Homo sapiens, UniProt P50549 1-477); conditions: protein: recombinant; tags: N-terminal GST; dsDNA, one strand shown
# ETV1, sequence (P50549 whole entry): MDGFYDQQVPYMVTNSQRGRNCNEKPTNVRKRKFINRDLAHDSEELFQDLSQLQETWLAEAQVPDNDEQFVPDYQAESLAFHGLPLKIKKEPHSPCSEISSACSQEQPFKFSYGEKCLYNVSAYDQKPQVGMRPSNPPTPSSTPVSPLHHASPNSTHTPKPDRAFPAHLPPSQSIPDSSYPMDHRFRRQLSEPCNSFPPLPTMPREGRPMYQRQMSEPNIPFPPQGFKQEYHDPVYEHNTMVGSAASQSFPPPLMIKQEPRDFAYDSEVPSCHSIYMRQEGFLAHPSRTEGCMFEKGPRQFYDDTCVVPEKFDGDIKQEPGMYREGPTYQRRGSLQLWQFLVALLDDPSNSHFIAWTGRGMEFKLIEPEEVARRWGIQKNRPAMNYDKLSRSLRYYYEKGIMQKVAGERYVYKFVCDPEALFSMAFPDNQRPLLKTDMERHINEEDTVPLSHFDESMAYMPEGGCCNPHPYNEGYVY
# Method in brief: as §1
sequence,measurement,setting,value
CTCAAG,binding signal,FLI1,"1.29 fold enrichment (6-mer frequency, TF over GST control)"
same,binding signal,ELK1,"1.17 fold enrichment (6-mer frequency, TF over GST control)"
same,binding signal,GABPA,"1.14 fold enrichment (6-mer frequency, TF over GST control)"
same,binding signal,ERG,"1.18 fold enrichment (6-mer frequency, TF over GST control)"
same,binding signal,ELF1,"1.18 fold enrichment (6-mer frequency, TF over GST control)"
same,binding signal,EHF,"1.21 fold enrichment (6-mer frequency, TF over GST control)"
same,binding signal,SPI1,"1.22 fold enrichment (6-mer frequency, TF over GST control)"
same,binding signal,SPIB,"1.2 fold enrichment (6-mer frequency, TF over GST control)"
same,binding signal,ELK3,"1.32 fold enrichment (6-mer frequency, TF over GST control)"
same,binding signal,FEV,"1.16 fold enrichment (6-mer frequency, TF over GST control)"
same,binding signal,ETV5,"1.14 fold enrichment (6-mer frequency, TF over GST control)"
same,binding signal,HSF1,"1.19 fold enrichment (6-mer frequency, TF over GST control)"
same,binding signal,SPIC,"1.1 fold enrichment (6-mer frequency, TF over GST control)"
same,binding signal,ELF4,"1.19 fold enrichment (6-mer frequency, TF over GST control)"
same,binding signal,ELK4,"1.09 fold enrichment (6-mer frequency, TF over GST control)"
same,binding signal,ETV2,"1.11 fold enrichment (6-mer frequency, TF over GST control)"
same,binding signal,ELF3,"1.22 fold enrichment (6-mer frequency, TF over GST control)"
same,binding signal,CRX,"1.2 fold enrichment (6-mer frequency, TF over GST control)"
same,binding signal,ETV1,"1.21 fold enrichment (6-mer frequency, TF over GST control)"
